# In ChEMBL document CHEMBL3433997, “St. Jude Leishmania screening dataset” (2016):
# Where “and” joins values, the source holds several entries; their conditions need not be identical. Equal values may be shown once.
# What was measured:
# Assay type in all cases: functional
# [1] = molecular target: Solute carrier family 2, facilitated glucose transporter member 1 (Homo sapiens) (UniProt P11166); test: ST_JUDE_LEISH: Cytotoxicity at 2uM final concentration against transgenic Leishmania Mexicana promastigotes LmGLUT1 that are glucose transport deficient and complemented with the human glucose transporter GLUT1. Activity is measured by DNA content using SYBR green in vitro
# [2] = molecular target: Hexose transporter 1 (Plasmodium falciparum) (UniProt O97467); test: ST_JUDE_LEISH: Cytotoxicity at 2uM final concentration against transgenic Leishmania Mexicana promastigotes LmPfHT that are glucose transport deficient and complemented with the Plasmodium falciparum hexose transporter. Activity is measured by DNA content using SYBR green in vitro
# [3] = molecular target: Glucose transporter (Leishmania mexicana) (UniProt O61059); test: ST_JUDE_LEISH: Cytotoxicity at 2uM final concentration against transgenic Leishmania Mexicana promastigotes LmGT2 that are glucose transport deficient and complemented with the L. Mexicana glucose transporter 2. Activity is measured by DNA content using SYBR green in vitro
# Solute carrier family 2, facilitated glucose transporter member 1 (Homo sapiens), sequence (P11166 whole entry): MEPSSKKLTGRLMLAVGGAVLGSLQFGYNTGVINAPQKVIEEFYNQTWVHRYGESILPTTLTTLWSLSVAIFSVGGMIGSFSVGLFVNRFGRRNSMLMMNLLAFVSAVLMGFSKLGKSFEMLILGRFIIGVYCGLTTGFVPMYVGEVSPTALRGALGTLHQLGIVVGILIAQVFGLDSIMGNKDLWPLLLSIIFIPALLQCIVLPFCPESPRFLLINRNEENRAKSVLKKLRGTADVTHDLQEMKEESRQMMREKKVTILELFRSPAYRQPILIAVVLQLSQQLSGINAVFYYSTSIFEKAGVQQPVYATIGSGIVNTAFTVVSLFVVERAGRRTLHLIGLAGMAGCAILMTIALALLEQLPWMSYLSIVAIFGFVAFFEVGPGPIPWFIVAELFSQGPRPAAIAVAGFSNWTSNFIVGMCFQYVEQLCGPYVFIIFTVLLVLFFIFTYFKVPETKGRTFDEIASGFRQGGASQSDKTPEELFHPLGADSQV
SMILES,inhibition [1],inhibition [2],inhibition [3]
O=C(NC1CCC(N2CCC3(CC2)C(=O)NCN3c2ccccc2)CC1)c1cc2ccccc2[nH]1 (configuration not stated),-0.44%,-0.89%,0.13%
CCN1CC=C(c2c[nH]c3ccccc23)CC1,0.74%,1.07%,0.73%
CC[C@H]1CN2CC[C@H]1C[C@H]2[C@H](O)c1ccnc2ccc(OC)cc12,-0.16%,0.87%,0.32%
CCN(CC)CCN1C(=O)C(O)(c2ccccc2Cl)c2c1cc(C(N)=O)cc2C(F)(F)F (configuration not stated),3.25%,2.29%,2.69%
O=C(/C=C/c1ccc2ccccc2c1)NC1CCC(CN2CCC(c3c[nH]c4ccccc34)CC2)CC1 (configuration not stated),1.06%,1.84%,3.4%
COCCNCc1cccc(-c2ccccc2CN(C(=O)Nc2ccccc2)C2CCN(Cc3ccccc3)CC2)c1,-0.65%,-2.21%,4.23%
CN1C(=O)OC[C@@H]1Cc1ccc2[nH]cc(C3=CCN(Cc4ccccc4)CC3)c2c1,2.44%,7.87%,-0.74%
CC(=O)C1(c2ccccc2)CCN(CCC(NC(=O)c2cc(C(F)(F)F)cc(C(F)(F)F)c2)c2ccc(Cl)c(Cl)c2)CC1 (configuration not stated),-0.39%,0.71%,5.98%
Cc1ccc(C(=O)Nc2ccnc(N(C)C3CCN(Cc4cccc(O)c4)CC3)c2)cn1,3.48%,1.94%,1.3%
COc1ccc(C(=O)C2CC2CN2CC=C(c3c(C)[nH]c4ccccc34)CC2)cc1 (configuration not stated),-1.12%,2.52%,3.3%
CC(C)CNCc1ccc(-c2ccc(CN(C(=O)Nc3ccccc3)C3CCN(Cc4ccccc4)CC3)cc2)cc1,3.1%,2.41%,4.94%
CC[C@H]1CN2CC[C@@H]1C[C@H]2[C@H](O)c1ccnc2ccc(OC)cc12,0.79%,0.55%,3.26%
CCOC(=O)c1c(C)n(C2CCCCCC2)c2cc(Br)c(O)cc12,2.52%,0.67%,4.54%
C/C=C1\CN2CC[C@H]1C[C@H]2[C@H](O)c1ccnc2ccc(OC)cc12,10% and 3.4%,9.89% and 3.71%,9.9% and 2.84%
CN1CC[C@H](N(Cc2ccccc2F)c2ccc(C#N)c(Cl)c2)C1,2.58%,3.02%,4.63%
CN1CCC(COC(=O)C(O)(c2ccccc2)c2ccccc2)C1 (configuration not stated),2.1%,-0.69%,-0.38%
O=C(/C=C/c1ccc(Cl)c(Cl)c1)NCC1CCCC(CN2CCC(c3c[nH]c4ccccc34)CC2)C1 (configuration not stated),2.54%,3.43%,0.26%
O=C(/C=C/c1cccc2ccccc12)NC1CCC(CN2CCC(c3c[nH]c4ccccc34)CC2)CC1 (configuration not stated),1.25% and 2.48%,0.21% and 2.66%,-2.33% and 1.25%
COc1ccc(CC(C)NCC(O)c2ccc(Cl)c(Cl)c2)cc1 (configuration not stated),0.41%,-0.07%,-2.6%
CCCCCc1cc(O)c2c(c1)OC(C)(C)CC2C1=CCN(Cc2cnc3ccccc3c2)CC1 (configuration not stated),1.53%,1.25%,0.64%
COc1c(F)cc(CC(C)NCC(O)c2cccc(Cl)c2)cc1F (configuration not stated),-0.28%,-0.81%,-3.56%
COC(=O)c1ccc(CC(C)NCC(O)c2cccc(OCc3ccccc3)c2)cc1 (configuration not stated),7.34%,7.31%,8.15%
O=C(/C=C/c1ccc(Cl)c(Cl)c1)NCc1ccc(CN2CCC(c3c[nH]c4ccccc34)CC2)cc1,2.64%,2.44%,0.41%
CC[C@H]1CN2CC[C@@H]1C[C@H]2[C@H](O)c1cc(N2CCC(O)CC2)nc2ccc(OC)cc12,-1.16%,-0.97%,-0.9%
CC[C@H]1CN2CC[C@H]1C[C@H]2[C@H](O)c1cc(N2CCCC(CO)C2)nc2ccc(OC)cc12 (some centres not stated),2.62%,1.73%,0.11%

SMILES,inhibition [1],inhibition [2],inhibition [3]
CN1CCN(c2ccc3[nH]c(-c4ccc5[nH]c(-c6ccc(O)cc6)nc5c4)nc3c2)CC1,4.92%,5.09%,2.92%
CC(=O)Nc1ccc2[nH]cc(C3CCN(CC4CCC(NC(=O)/C=C/c5ccc(Cl)c(Cl)c5)CC4)CC3)c2c1 (configuration not stated),-0.34% and -0.54%,-0.56% and -1.03%,0.33% and -0.43%
CC(=O)N(Cc1cccc(-c2cccc(CNCCc3ccccc3)c2)c1)C1CCN(Cc2ccccc2)CC1,-0.27%,1.94%,4.41%
COc1cccc(C(=O)C2CC2CN2CC=C(c3c[nH]c4cccc(Br)c34)CC2)c1 (configuration not stated),1.59%,1.08%,-0.34%
S=C(NCC1CCCCC1)NC1CCC(CN2CCC(c3c[nH]c4ccccc34)CC2)CC1 (configuration not stated),1.87%,3.66%,0.26%
CC[C@H]1CN2CC[C@H]1C[C@H]2[C@H](O)c1cc(N2CCCC(C(=O)N(CC)CC)C2)nc2ccc(OC)cc12 (some centres not stated),1.75%,2.21%,0.33%
O=C(NC1CCC(CN2CCC(c3c[nH]c4ccccc34)CC2)CC1)c1cnn(-c2ccccc2)c1-c1ccccc1Cl (configuration not stated),4.74%,10.3%,3.95%
Cc1ccc(CC(C)NC[C@H](O)c2cccc(Cl)c2)cc1 (some centres not stated),1.71% and 1.19%,0.19% and 1.01%,1.47% and 1.06%
CC(Cc1ccc(CSC(C)C)cc1)NCC(O)c1cccc(Cl)c1 (configuration not stated),3.54%,3.54%,3.37%
O=C(NC1CCC(CN2CCC(c3c[nH]c4ccccc34)CC2)CC1)c1cc(-c2ccc(F)cc2F)ccc1O (configuration not stated),0.76%,0.13%,0.42%
COC(=O)/C=C/c1ccc(CC(C)NCC(O)c2cccc(Br)c2)cc1 (configuration not stated),1.85%,0.16%,0.91%
CS(=O)(=O)Nc1ccc2[nH]cc(C3CCN(CC4CCC(NC(=O)/C=C/c5ccc(Cl)c(Cl)c5)CC4)CC3)c2c1 (configuration not stated),0.82%,6.93%,-0.55%
Oc1ccc(Cl)cc1CN1CCC(CCOC(c2ccccc2)c2ccccc2)CC1,9.61%,9.6%,7.84%
COc1cccc(C(=O)C2CC2CN2CC=C(c3c(C)[nH]c4ccccc34)CC2)c1 (configuration not stated),1.94%,-3.97%,4.19%
COc1ccc(CC(C)NCC(O)c2cccc(Br)c2)cc1 (configuration not stated),10.3%,8.65%,9.13%
COc1ccc(CCNCc2ccc3nc(N)c(C)cc3c2)cc1,0.92%,2.14%,3.68%
Cc1ccc2c(C3=CCN(CCCCC4(C)C(=O)Nc5ccccc54)CC3)c(C)[nH]c2c1 (configuration not stated),0.29%,0.34%,-0.56%
CCCCCCCN1C2CCC1CC(CCOc1ccnc3ccc(OC)cc13)C2 (configuration not stated),11.4%,8.68%,11%
FC(F)(F)c1ccc(NC(=S)NC2CCC(CN3CCC(c4c[nH]c5ccccc45)CC3)CC2)cc1 (configuration not stated),13.2% and 1.58%,12.7% and 6.46%,3.66% and 2.93%
Fc1ccc(N(c2nc(-c3cc(F)cc(C(F)(F)F)c3)cs2)C2CCNCC2)cc1,-1.03%,-0.75%,-1.46%
COC(C(=O)OCCC1CCCN1C)(c1ccccc1)c1ccccc1 (configuration not stated),-0.93%,-0.75%,-4.58%
CNCCCCCCc1ccc(CC(C)NCC(O)c2cccc(Cl)c2)cc1 (configuration not stated),6.3%,2.29%,0.1%
CC(Cc1ccc(Oc2ccc(Cl)cc2)cc1)NCC(O)c1cccc(Cl)c1 (configuration not stated),-2.67%,-2.38%,-1.74%
CC[C@H]1CN2CC[C@H]1C[C@H]2[C@H](O)c1cc(/C=C/c2ccccc2)nc2ccc(OC)cc12,0.9%,-0.83%,-0.2%
